Compound activity deposited in PubChem by National Center for Advancing Translational Sciences (NCATS).
TDP1 inh – blocks human tyrosyl-DNA phosphodiesterase 1; recombinant TDP1, AlphaScreen DNA substrate cleavage; Potency, µM (doses to about 130 µM), without a hit: at the top dose activity change, negative = inhibition, actives largely listed as inhibitors; 0.28% of 350,000 active; AID 485290; also: potency is read from the fitted curve at half-maximal effect; % is scaled to controls: 0 for no effect and ±100 for the full control effect; nearly all actives have a fitted effect of over 40% in size
Target sequence (Q9NUW8 whole entry, looked up): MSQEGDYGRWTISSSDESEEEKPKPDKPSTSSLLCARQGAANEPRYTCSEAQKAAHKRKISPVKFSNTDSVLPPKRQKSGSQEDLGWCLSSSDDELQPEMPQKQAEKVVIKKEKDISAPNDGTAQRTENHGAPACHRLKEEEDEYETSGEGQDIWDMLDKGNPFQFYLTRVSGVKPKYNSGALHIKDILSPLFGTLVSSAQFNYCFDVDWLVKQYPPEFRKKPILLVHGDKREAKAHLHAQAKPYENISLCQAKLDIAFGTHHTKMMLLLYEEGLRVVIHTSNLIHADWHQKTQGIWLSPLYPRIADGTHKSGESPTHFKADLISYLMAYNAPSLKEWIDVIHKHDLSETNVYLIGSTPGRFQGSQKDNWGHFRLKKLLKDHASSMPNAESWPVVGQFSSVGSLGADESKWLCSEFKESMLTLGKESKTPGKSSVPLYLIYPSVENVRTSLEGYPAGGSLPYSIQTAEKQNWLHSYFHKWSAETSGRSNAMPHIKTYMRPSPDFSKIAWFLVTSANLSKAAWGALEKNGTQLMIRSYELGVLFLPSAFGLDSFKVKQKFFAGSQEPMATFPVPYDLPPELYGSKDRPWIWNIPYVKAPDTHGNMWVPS
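Steps: enzyme plus compound, 15 min RT; add biotin/phosphotyrosine-FITC oligonucleotide (15 nM final), react 5 min; add donor/acceptor beads (10 ug/ml final), 10 min; read AlphaScreen. Tdp1 at 1 nM final.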
HP1b chromo inh – HP1-beta chromodomain-methylated histone interaction inhibition; P83916; AlphaScreen HP1-beta / biotin-H3K9me3 peptide binding; Potency, µM (top dose mostly 114 µM), for inactives: top-dose activity change, negative = inhibition, usual class: inhibitors; 0.56% of 390,000 active; AID 540317; also: potency is read from the fitted curve at half-maximal effect; nearly all actives have a fitted effect of over 70% in size
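HP1-beta protein (50 nM final) preincubated 30 min at room temperature with biotinylated H3(1-18)K9me3 peptide (50 nM) in PBS pH 7.4, 0.01% Tween-20, then compound added for 30 min. AlphaScreen streptavidin donor/nickel chelate acceptor beads (10 ug/mL final), 30 min dark, luminescence read.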
BAZ2B block – blocks human BAZ2B | Q9UIF8 | AlphaScreen BAZ2B-H3K14Ac peptide displacement | Potency, µM (titrated, usually from 114 µM), for inactives: at the highest dose activity change, negative = inhibition, hits mostly inhibitors | 4.4% of 360,000 active; also: potency is read from the fitted curve at half-maximal effect; % is scaled to controls: 0 for no effect and ±100 for the full control effect; nearly all actives have a fitted effect of over 60% in size
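AlphaScreen luminescence quantifies BAZ2B engagement of H3K14Ac peptide; the protein and biotinylated peptide are both at 50 nM final, buffer PBS pH 7.4 with 0.01% Tween-20, all steps at room temperature.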
JMJD2A Tudor inh – JMJD2A Tudor domain (human) inhibition. 4.4% of 390,000 active. O75164. AlphaScreen JMJD2A-Tudor / H3K4me3 peptide binding. Potency, µM (series often up to 114 µM), for the others: at the top dose activity change, negative = inhibition, actives largely listed as inhibitors; also: potency is read from the fitted curve at half-maximal effect; % is scaled to controls: 0 for no effect and ±100 for the full control effect; nearly all actives have a fitted effect of over 50% in size
CtBP-E1A inh – blocks the CtBP interaction with E1A. AlphaScreen GST-E1A/His-CtBP binding, 1536-well; stronger effect = lower value. activity change, % (concentration not given with the values). 0.49% of 340,000 active; in the data active = activity change below about -65%; inconclusive = mostly about -30% to -63%; also: % is scaled to controls: 0 for no effect and ±100 for the full control effect
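GST-E1A and His-tagged CtBP (125 nM each as 5X stock) were preincubated with pin-transferred compound for 2 h at 37 °C in the dark, then glutathione donor and nickel acceptor beads were added for 1 h before AlphaScreen reading.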
Six1-Eya2 inh – blocks human Six1 binding to Eya2. Q15475+O00167. AlphaScreen GST-Six1/His-Eya2 binding, biochemical; stronger effect = lower value. activity change, % (test concentration not listed). 0.56% of 360,000 active. AID 651725; in the data active = activity change below about -65%; inconclusive = mostly about -30% to -63%; also: % is scaled to controls: 0 for no effect and ±100 for the full control effect
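AlphaScreen with GST-Six1 and His-Eya2 (5X mix: 250 nM and 500 nM), glutathione donor and nickel acceptor beads; buffer 50 mM Tris pH 8.0, 300 mM NaCl, 1 mM TCEP; 1 h at 37 C in the dark.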
Active calls of the source: *; ? = inconclusive; nt = not tested or not shown; [ ] = dose if it differs, or a comment. In the library only some 5.3% were active in any assay of this set; here they are far more common. Unless noted, calls follow the shape of the dose curve; as a rule, active = well fitted inhibition curve with a large enough effect; inconclusive = small, poorly fitted or top-dose-only effect; inactive = no such curve, though single readings can be large or run the other way.

SMILES	TDP1 inh	HP1b chromo inh	BAZ2B block	JMJD2A Tudor inh	CtBP-E1A inh	Six1-Eya2 inh
C=CCNc1nc(C(=O)OCC(=O)c2ccc(F)cc2)cs1	nt	-14%	?	-31%	-13	-5
COc1cccc(-c2coc3c(C)c4oc(=O)c(CCC(=O)O)c(C)c4cc23)c1	9%	-2%[57 µM]	-33%	-36%	-88*	?
CCc1ccccc1S(=O)(=O)Cc1ccc(C(=O)NC(C)C)o1	nt	47%	nt	-12%	-4	7
CCOC(=O)C1CCN(Cc2ccc(OCc3ccccc3)cc2)CC1	nt	?	-37%	28µM*	3	1
Cc1cc(Nc2cccc(C(F)(F)F)c2)nc2ccc(NC(=O)c3cccc(Cl)c3)cc12	-4%	12%	-3%	-21%	nt	nt
Cc1cc(O)c(C(C)C)cc1N=Cc1ccc(N(C)C)cc1	nt	45µM*	nt	50µM*	-1	-13
Cc1ccc(OCC(O)CN2CCN(Cc3ccc4c(c3)OCO4)CC2)c(C)c1 (stereo not drawn)	1%	?	?	?	-11	-6
Cc1c(Cl)cccc1NC(=O)c1cc2nc(-c3ccc4c(c3)OCO4)cc(C(F)(F)F)n2n1	-2%[12.3 µM]	38%	0%	-12%	nt	nt
Oc1ccc(-c2nc3ccc4ccccc4c3c3c2CCC3)cc1O	8%	?	50µM*	?	8	?
COc1ccc(C2Nc3ccccc3NC3=C2C(=O)CC(C)(C)C3)cc1O (stereo not drawn)	nt	-5%	-1%	13µM*	-10	8
CC(=O)NCCCN(Cc1ccc(Cl)c(Cl)c1)c1ccc(Br)cn1	nt	20%	nt	-17%	nt	nt
O=C(c1cc(-n2cnnc2)ccc1Cl)N1CCN(c2nc(-c3ccccc3)cs2)CC1	2%	?	-2%	56µM*	?	-24
CCN(C(=O)CSc1nnc(-c2cc3occc3n2C)n1-c1ccccc1C)c1ccccc1	1%	37%	4%	-6%	nt	nt
CCN(CC)S(=O)(=O)c1cccc(C(=O)Nc2ccccc2C(=O)Nc2ccc(OC)cc2)c1	3%	26%	0%	-7%	nt	nt
COc1ccc(Cn2nnnc2C(c2cccnc2)N2CCN(c3ccc(O)cc3)CC2)cc1 (stereo not drawn)	4%	?	-1%	?	-4	-2
Cc1nn(-c2ccccc2)c(OC(=O)c2cccc(Br)c2)c1S(=O)(=O)c1ccccc1	2%	37%	?	-30%	nt	nt
CCCC(c1nnnn1Cc1cccs1)N1CCN(c2ccc(OC)cc2)CC1 (stereo not drawn)	8%	?	45µM*	?	-30	?
CSc1nc(NCc2ccco2)c2ccccc2n1	5%	-29%	-33%	-13%[11.4 µM]	-5	-16
CC(=O)Nc1ccc(NS(=O)(=O)c2ccc3ccccc3c2)cc1	0%	-9%	-6%	28µM*	-8	-2
CCc1ccc(-n2nc(CO)c(C(=O)NCc3ccccn3)n2)cc1	0%	61%	-30%	-7%	nt	nt
CCn1c2ccccc2c2nnc(NN)nc21	5%	1%	?	50µM*	-1	-13
Clc1ccc(-c2nc3ncccn3c2Nc2ccc3c(c2)OCO3)cc1	12%	9%	-20%	-13%[57.1 µM]	1	2
Cc1cc2c(s1)c1cnn(Cc3cccc(Cl)c3)c(=O)c1n2C	-7%	nt	nt	-32%	nt	nt
COC(=O)c1ccc(NC(=O)c2ccc3c(c2)NC(=O)C2CCCN32)cc1 (stereo not drawn)	-16%	nt	50µM*	nt	nt	nt
C[C@H](NC(=O)/C(C#N)=C/c1ccc(O)c(O)c1)c1ccccc1	11%	nt	nt	nt	nt	nt
SMILES	TDP1 inh	HP1b chromo inh	BAZ2B block	JMJD2A Tudor inh	CtBP-E1A inh	Six1-Eya2 inh
O=Cc1cccc(Oc2ccc([N+](=O)[O-])cc2[N+](=O)[O-])c1	5%	28%	nt	-12%	14	-8
N#C/C(=C/c1ccc(O)c(O)c1)C(=O)NCc1ccc(Cl)cc1	12%[0.0935 µM]	28µM*	35µM*	13µM*	-26	-11
O=c1cc(-c2ccc(O)cc2)oc2c1ccc1ccccc12	nt	66%	-34%	-32%	10	0
Nc1ccccc1C(=O)NNc1ncc(C(F)(F)F)cc1Cl	-12%	40%	50µM*	-19%	?	?
COc1cccc([C@@H]2Oc3ccc(OC)cc3C[C@H]2OC(=O)N[C@H](C)C2CCCCC2)c1	4%	nt	nt	nt	nt	nt
CCOC(=O)c1ccc(CN(Cc2ccc(Cl)cc2Cl)S(=O)(=O)c2ccc(F)c(C)c2)cc1	5%	64%	12%	13%	nt	nt
O=C(NCc1ccccn1)c1cccc(S(=O)(=O)NCc2ccccc2)c1	0%	45%	56µM*	-13%	11	-15
COc1ccc(C(=O)NNc2ncnc3c2cnn3-c2ccc(C)c(Cl)c2)cc1	10%	28%	0%	-20%	nt	nt
Cc1ccc(Nc2nnc(SCC(=O)NCC3CCCO3)s2)cc1 (stereo not drawn)	0%	28%	nt	-16%	-24	?
COc1ccccc1C(CNc1ncccc1[N+](=O)[O-])N(C)C (stereo not drawn)	3%	-8%	-13%	-22%	-6	0
CCOC(=O)c1[nH]c2ccc(Cl)cc2c1NC(=O)/C=C/c1ccc2c(c1)OCO2	0%	35%	-7%	-9%	19	3
CCCCNCCOc1ccccc1-c1ccccc1	-3%	?	?	3.5µM*	7	8
COc1ccc(C(=O)NC(=S)NNC(=O)c2ccco2)cc1	0%	17%	18%	-8%	-1	-9
COC(=O)c1cc(NS(=O)(=O)c2ccc(Cl)c(N3C(=O)c4ccc(C(=O)O)cc4C3=O)c2)cc(C(=O)OC)c1	nt	-5%	0.79µM*	-18%	-2	-5
CCOc1ccc(C2C(C(=O)c3ccco3)=C(O)C(=O)N2CCCn2ccnc2)cc1OCC (stereo not drawn)	3%	23%	?	-23%	3	2
Cc1cc(C)n2cnnc2n1	4%	36%	-5%	-5%	6	-2
Cc1ccc(C)c(NC(=S)c2ccccn2)c1	5%	6.3µM*	20µM*	79µM*	-67*	?
O=C(Cn1cc(COc2c(F)c(F)cc(F)c2F)nn1)c1ccc(O)cc1	nt	64%	nt	40µM*	5	4
CCOc1ccc(NC(=O)NCCn2nnc3cc(S(=O)(=O)N(C)C)ccc32)cc1	-1%	32%	-1%	1%	nt	nt
O=C(OCC#CCSc1nnc(-c2ccccc2)o1)c1ccc(F)cc1	-14%	nt	nt	79%	nt	nt
CC1CCCCN1C(=O)COc1ccccc1F (stereo not drawn)	0%	-5%	8%	56µM*	6	8
Cc1ccc(C)c(N2CCN(C(=O)c3ccc4[nH]c(C)c(C)c4c3)CC2)c1	11%	-17%	-13%	79µM*	nt	nt
c1ccc(-n2cnc3cc(NCc4cccs4)ccc32)cc1	10%	-32%	50µM*	56µM*	-21	-13
N#Cc1c(NC(=O)CCC(=O)O)sc2c1CCCCC2	nt	?	?	45µM*	-9	-8
COc1ccc(N2CCN(CCCNC(=O)C(=O)c3c[nH]c4ccccc34)CC2)cc1	12%	50µM*	14µM*	28µM*	-27	?
